# Test results as given in PubChem BioAssay AID651871 (Sanford-Burnham Center for Chemical Genomics, 2012).
# Tested on: H9c2
# Test: protection of cardiomyocytes from stress damage, SAR follow-up, cell-based, panel, H9c2 and HL-1, ATP luminescence, set 2 (AID 651871);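 note: cells exposed to stressor for 2 h before ATP readout; reference of the scale not given here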
# Details: H9c2/HL-1 cardiomyocytes, 2-deoxyglucose stress, with 2-deoxyglucose, run 4, at 39.5 µM (top of the series)
smiles,measurement,value
COc1ccc2c(c1OC)C(=O)N1c3ccccc3C(=O)N(Cc3cccc(Cl)c3Cl)C21 (stereo unspecified),activity (protection/inhibition),71%
